# Where “and” joins values, the source holds several entries; their conditions need not be identical. Equal values may be shown once. Calls of active or inactive are those of the source. Unless noted, no stated cut-off is given here; in the data, active means inhibition above about 80%; inactive means the rest.
# How the values were obtained:
# [1] = LFS_MB_P medulloblastoma growth inhibition, cell-based, chromothripsis tumors, cisplatin or BGB combos (AID 1671449); conditions: LFS_MB_P medulloblastoma cells;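 further: cells exposed for 96 hours; 0% = vehicle DMSO and 100% = killing by high DMSO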
# [2] = HDN33 neuroblastoma growth inhibition, cell-based, chromothripsis tumors, cisplatin or BGB combos (AID 1671450); conditions: HDN33 neuroblastoma cells, stronger effect = higher value;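 further: cells exposed to compound for four days; 0% = vehicle DMSO and 100% = cell killing by high DMSO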
# [3] = ICB984 medulloblastoma cell growth inhibition, synergistic combos for chromothripsis tumors, cisplatin or BGB combos (AID 1671451; call rule not given here;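 further: cells exposed for 96 hours before readout; 0% = vehicle DMSO and 100% = killing by high DMSO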); conditions: ICB984 medulloblastoma cells, drug combinations, stronger effect = higher value
# [4] = LFS_MB_1R medulloblastoma cell growth inhibition, synergistic combos for chromothripsis tumors, cisplatin or BGB combos (AID 1671452); conditions: LFS_MB_1R medulloblastoma cells, stronger effect = higher value;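 further: cells exposed for 96 hours before readout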
# [5] = HTB85 osteosarcoma cell growth inhibition, synergistic combos for chromothripsis tumors, BGB or cisplatin IC20 combos (AID 1671453); conditions: HTB85 osteosarcoma cells, drug combinations, stronger effect = higher value;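 further: cells exposed for 96 hours before readout; 0% = vehicle DMSO and 100% = high DMSO killing control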
# [6] = CRL2098 osteosarcoma cell growth inhibition, synergistic combos for chromothripsis tumors, BGB or cisplatin IC20 combos (AID 1671454); conditions: CRL2098 osteosarcoma cells, drug combinations, stronger effect = higher value;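 further: cells exposed for 96 h before readout; 0% = vehicle DMSO and 100% = killing by high DMSO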
# [7] = HD-MB03 medulloblastoma cell growth inhibition, synergistic combos for chromothripsis tumors, BGB or cisplatin IC20 combos (AID 1671455; in the data active means inhibition above about 83%;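 further: 0% = vehicle DMSO and 100% = high DMSO as cytotoxic control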); conditions: HD-MB03 medulloblastoma cells, stronger effect = higher value
# [8] = UWB1.289 ovarian carcinoma cell growth inhibition, synergistic combos for chromothripsis tumors, BGB or cisplatin combos (AID 1671456); conditions: UWB1.289 ovarian carcinoma cells, stronger effect = higher value;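 further: cells exposed to compound for four days; 0% = vehicle DMSO and 100% = killing by high DMSO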
# [9] = LFS_MB_2R medulloblastoma cell growth inhibition, synergistic combos for chromothripsis tumors, cisplatin combos (AID 1671457); conditions: LFS_MB_2R medulloblastoma cells, stronger effect = higher value;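 further: cells exposed to compound for four days before readout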
# [10] = MDA-MB-436 breast carcinoma cell growth inhibition, synergistic combos for chromothripsis tumors, BGB or cisplatin combos (AID 1671458; call rule not given here;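 further: cells exposed for 96 hours; 0% = vehicle DMSO and 100% = killing by high DMSO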); conditions: MDA-MB-436 breast carcinoma growth inhibition, drug combinations, stronger effect = higher value
# [11] = UWB1.289_BRCA1 ovarian cancer growth, cell-based, BGB or cisplatin combinations (AID 1671459); conditions: UWB1.289 BRCA1 ovarian carcinoma, drug combinations, stronger effect = higher value
# [12] = human astrocyte viability loss, single and combined drugs, cytotoxicity control for chromothriptic childhood tumor combination screen, cell-based, BGB or cisplatin IC20 combos (AID 1671460); conditions: Human astrocytes, drug combinations, stronger effect = higher value;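 further: cells exposed to compounds for 96 hours before viability readout; 0% = vehicle and 100% = killing control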
# [13] = growth inhibition of BT084 medulloblastoma cells, cell-based, ICGC_MB145, cisplatin and BGB IC40 combos (AID 1671461); conditions: drug combinations, stronger effect = higher value;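 further: cells exposed to drugs for 96 hours; 0% = vehicle DMSO and 100% = high DMSO full killing control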
# [14] = growth inhibition of RCMB18 medulloblastoma cells, cell-based, cisplatin and BGB IC40 combos (AID 1671462); conditions: stronger effect = higher value;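 further: cells exposed to compound for four days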
# [15] = growth inhibition of CRL1545 osteosarcoma cells, cell-based, cisplatin and BGB IC20 combos (AID 1671464); conditions: stronger effect = higher value;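 further: cells exposed to compound for 96 hours before readout; 0% = vehicle DMSO and 100% = high DMSO killing control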
# [16] = at 0.5 µM, stronger effect = higher value
# [17] = measured here: combination with BGB IC20, at 0.005 µM
# [18] = measured here: combination with BGB IC40, at 0.005 µM
# [19] = measured here: combination with BGB IC40, at 0.05 µM
# [20] = measured here: combination with cisplatin, at 0.5 µM, stronger effect = higher value
# [21] = measured here: combination with cisplatin, at 5 µM, stronger effect = higher value
# [22] = measured here: with BGB IC20 combination, at 0.5 µM
# [23] = measured here: with cisplatin IC20 combination, at 0.5 µM
# [24] = measured here: 5 uM single agent, at 5 µM
# [25] = measured here: combination with cisplatin, at 0.5 µM
# [26] = measured here: combination with cisplatin, at 5 µM
# [27] = measured here: with BGB IC20, at 0.5 µM
# [28] = measured here: with BGB IC20, at 5 µM
# [29] = measured here: with cisplatin IC20, at 0.5 µM
# [30] = measured here: with cisplatin IC20, at 5 µM
# [31] = measured here: combination with BGB at IC20, at 0.5 µM
# [32] = measured here: combination with cisplatin at IC20, at 0.5 µM
# [33] = measured here: combo with BGB at IC20, at 0.5 µM
# [34] = measured here: combo with cisplatin at IC20, at 0.5 µM
# [35] = measured here: inhibition with BGB combination, at 0.05 µM
# [36] = measured here: inhibition with cisplatin combination, at 0.05 µM
# [37] = measured here: BGB combination, at 0.5 µM
# [38] = measured here: BGB combination, at 5 µM
# [39] = measured here: cisplatin combination, at 0.5 µM
# [40] = measured here: cisplatin combination, at 5 µM
# [41] = BGB combination, concentration series, at 5 µM
# [42] = cisplatin combination, concentration series, at 5 µM
# [43] = measured here: combo with BGB IC20, at 0.5 µM
# [44] = measured here: combo with cisplatin IC20, at 0.5 µM
# [45] = cisplatin combination, at 0.5 µM
# [46] = measured here: BGB IC40 combination 0.05 uM, at 0.05 µM
# [47] = measured here: BGB IC40 combination, at 0.05 µM
structure (smiles),measurement,setting,value
CC(=CC(=O)OCCCCCCCCC(=O)O)CC1OCC(CC2OC2C(C)C(C)O)C(O)C1O (stereo unspecified),inhibition,[1]; [16],-17% (inactive) and -23.9% (inactive)
same,inhibition,[1]; [17],-2.94% and -18.6%
same,inhibition,[1]; [18],-25.4% and -12.1%
same,inhibition,[1]; [19],-14.3% and -15.6%
same,inhibition,[1]; [20],-17.5% and -24.1%
same,inhibition,[1]; [21],-33.1% and 1.08%
same,inhibition,"[2]; BGB combo, at 5 µM",-14.8% and -17.7%
same,inhibition,[2]; at 0.5 µM,-9.45% (inactive) and -27.8% (inactive)
same,inhibition,"[2]; cisplatin combo, at 5 µM",6.33% and -11.4%
same,inhibition,[2]; [22],-8.51% and -26.5%
same,inhibition,[2]; [23],-15.9% and -22.8%
same,inhibition,"[2]; single agent, at 5 µM",-7.18% and -31.8%
same,inhibition,"[3]; BGB IC20 combo, at 0.005 µM",-1.97% and -19.7%
same,inhibition,"[3]; BGB IC40 combo, at 0.005 µM",-39% and 3.24%
same,inhibition,"[3]; BGB IC40 combo, at 0.05 µM",-33.4% and -9.88%
same,inhibition,[3]; at 0.5 µM,-17% (inactive) and -12.7% (inactive)
same,inhibition,"[3]; cisplatin combo, at 0.05 µM",-38.6% and -12.9%
same,inhibition,"[3]; cisplatin combo, at 0.5 µM",-14.9% and -15.5%
same,inhibition,"[3]; cisplatin combo, at 5 µM",-35% and -37.3%
same,inhibition,[3]; [24],-25.3% and -26.1%
same,inhibition,[4]; at 0.5 µM,-33.1% (inactive) and -17.5% (inactive)
same,inhibition,[4]; [19],-28.7% and -19%
same,inhibition,[4]; [25],-76% and -15.9%
same,inhibition,[4]; [26],-33.5% and -12.5%
same,inhibition,[5]; at 0.5 µM,-4.51% (inactive) and -3.63% (inactive)
same,inhibition,[5]; [27],-6.68% and -16.9%
same,inhibition,[5]; [28],0.575% and -34.3%
same,inhibition,[5]; [29],-18.6% and 8%
same,inhibition,[5]; [30],-13.7% and -38.9%
same,inhibition,"[5]; single agent, at 5 µM",1.75% and -9.62%
same,inhibition,[6]; at 0.5 µM,-26.3% (inactive) and -42.8% (inactive)
same,inhibition,[6]; [31],-3.72% and -29.5%
same,inhibition,[6]; [32],-3.83% and -44%
same,inhibition,[7]; at 0.5 µM,-5.45% (inactive) and -14.3% (inactive)
same,inhibition,[7]; [33],-13% and -2.83%
same,inhibition,[7]; [34],-4.76% and -27.9%
same,inhibition,[8]; at 0.5 µM,-10.9% (inactive) and -9.1% (inactive)
same,inhibition,[8]; [35],-7.06% and -24.4%
same,inhibition,[8]; [36],-16.6% and -1.73%
same,inhibition,[9]; at 0.5 µM,-29.1% (inactive) and -8.5% (inactive)
same,inhibition,[9]; [25],-31.2% and -4.9%
same,inhibition,[9]; [26],-23.6% and -39.7%
same,inhibition,[10]; at 0.5 µM,-14.5% (inactive) and -24.2% (inactive)
same,inhibition,[10]; [37],-14.9% and -16%
same,inhibition,[10]; [38],-17.5% and -14.8%
same,inhibition,[10]; [39],-18.1% and -43.4%
same,inhibition,[10]; [40],-22.7% and -18.3%
same,inhibition,[11]; [41],0.308% and -20.1%
same,inhibition,[11]; at 0.5 µM,-2.59% (inactive) and -13% (inactive)
same,inhibition,[11]; [42],9.16% and -8.98%
same,inhibition,[12]; at 0.5 µM,9.62% (inactive) and -5.3% (inactive)
same,inhibition,[12]; [43],10.3% and 3.21%
same,inhibition,[12]; [44],3.29% and -21.1%
same,inhibition,[13]; at 0.5 µM,-23.1% (inactive) and -16.1% (inactive)
same,inhibition,[13]; [45],-23.9% and -16.7%
same,inhibition,"[13]; cisplatin combination, at 5 µM",-18.9% and -3.71%
same,inhibition,[13]; [46],-21.3% and 12.3%
same,inhibition,"[13]; single agent, at 5 µM",-11.4% and -22.4%
same,inhibition,[14]; at 0.5 µM,-6.07% (inactive) and -7.9% (inactive)
same,inhibition,"[14]; cisplatin combo, at 5 µM",-30.1% and -5.18%
same,inhibition,[14]; [47],6.38% and -10.7%
same,inhibition,[14]; [25],18.9% and -20.9%
same,inhibition,"[14]; single agent, at 5 µM",-45.8% and -19.9%
same,inhibition,[15]; at 0.5 µM,-2.77% (inactive) and -21.4% (inactive)
same,inhibition,[15]; [22],-13.1% and -9.57%
same,inhibition,[15]; [23],2.38% and -30.2%
same,inhibition,"[15]; single agent, at 0.05 µM",22.2% and -47.2%
same,inhibition,"[15]; single agent, at 5 µM",3.87% and -28.5%
CC1CNC(=O)NC1=O (stereo unspecified),inhibition,[1]; [16],-30.6% (inactive)
same,inhibition,[1]; [17],-22%
same,inhibition,[1]; [18],-7.63%
same,inhibition,[1]; [19],-15.7%
same,inhibition,[1]; [20],-39.2%
same,inhibition,[1]; [21],-13.3%
same,inhibition,"[2]; BGB combo, at 5 µM",-40.2%
same,inhibition,[2]; at 0.5 µM,-17.3% (inactive)
same,inhibition,"[2]; cisplatin combo, at 5 µM",-24%
same,inhibition,[2]; [22],-4.75%
same,inhibition,[2]; [23],-15.4%
same,inhibition,"[2]; single agent, at 5 µM",2.08%
same,inhibition,"[3]; BGB IC20 combo, at 0.005 µM",-33.2%
same,inhibition,"[3]; BGB IC40 combo, at 0.005 µM",-36.3%
same,inhibition,"[3]; BGB IC40 combo, at 0.05 µM",-20.7%
same,inhibition,[3]; at 0.5 µM,-43.5% (inactive)
same,inhibition,"[3]; cisplatin combo, at 0.05 µM",-20.7%
same,inhibition,"[3]; cisplatin combo, at 0.5 µM",-62.7%
same,inhibition,"[3]; cisplatin combo, at 5 µM",-40.7%
same,inhibition,[3]; [24],-37.5%
same,inhibition,[4]; at 0.5 µM,-30.6% (inactive)
same,inhibition,[4]; [19],-35.2%
same,inhibition,[4]; [25],5.53%
same,inhibition,[4]; [26],23.2%
same,inhibition,[5]; at 0.5 µM,-31.7% (inactive)
same,inhibition,[5]; [27],-55.6%
same,inhibition,[5]; [28],-9.18%
same,inhibition,[5]; [29],-36.4%
same,inhibition,[5]; [30],-7.78%
same,inhibition,"[5]; single agent, at 5 µM",-19.6%
same,inhibition,[6]; at 0.5 µM,-81.6% (inactive)
same,inhibition,[6]; [31],-71.8%
same,inhibition,[6]; [32],-130%
same,inhibition,[7]; at 0.5 µM,7.56% (inactive)
same,inhibition,[7]; [33],12%
same,inhibition,[7]; [34],16.9%
same,inhibition,[8]; at 0.5 µM,-15.4% (inactive)
same,inhibition,[8]; [35],-40%
same,inhibition,[8]; [36],-20.8%
same,inhibition,[9]; at 0.5 µM,-25.2% (inactive)
same,inhibition,[9]; [25],-28%
same,inhibition,[9]; [26],-26.8%
same,inhibition,[10]; at 0.5 µM,-18.9% (inactive)
same,inhibition,[10]; [37],-18.5%
same,inhibition,[10]; [38],-17.9%
same,inhibition,[10]; [39],-32%
same,inhibition,[10]; [40],-4.6%
same,inhibition,[11]; [41],1.37%
same,inhibition,[11]; at 0.5 µM,-11% (inactive)
same,inhibition,[11]; [42],10.9%
same,inhibition,[12]; at 0.5 µM,12.2% (inactive)
same,inhibition,[12]; [43],9.11%
same,inhibition,[12]; [44],12%
same,inhibition,[13]; at 0.5 µM,-12.5% (inactive)
same,inhibition,[13]; [45],-19.5%
same,inhibition,"[13]; cisplatin combination, at 5 µM",-47.1%
same,inhibition,[13]; [46],-27%
same,inhibition,"[13]; single agent, at 5 µM",-16.6%
same,inhibition,[14]; at 0.5 µM,-12% (inactive)
same,inhibition,"[14]; cisplatin combo, at 5 µM",-15.1%
same,inhibition,[14]; [47],-20.6%
same,inhibition,[14]; [25],-13.2%
same,inhibition,"[14]; single agent, at 5 µM",-49.2%
same,inhibition,[15]; at 0.5 µM,-21.8% (inactive)
same,inhibition,[15]; [22],-10.4%
same,inhibition,[15]; [23],-27.5%
same,inhibition,"[15]; single agent, at 0.05 µM",3.21%
same,inhibition,"[15]; single agent, at 5 µM",-10.2%

# From PubChem BioAssay
